Measurements from ChEMBL document CHEMBL3433997, “St. Jude Leishmania screening dataset” (2016).

Tests used:
Assay type in all cases: functional
[1] = target: Solute carrier family 2, facilitated glucose transporter member 1 (Homo sapiens) (UniProt P11166); test: ST_JUDE_LEISH: Cytotoxicity at 2uM final concentration against transgenic Leishmania Mexicana promastigotes LmGLUT1 that are glucose transport deficient and complemented with the human glucose transporter GLUT1. Activity is measured by DNA content using SYBR green in vitro
[2] = target: Hexose transporter 1 (Plasmodium falciparum) (UniProt O97467); test: ST_JUDE_LEISH: Cytotoxicity at 2uM final concentration against transgenic Leishmania Mexicana promastigotes LmPfHT that are glucose transport deficient and complemented with the Plasmodium falciparum hexose transporter. Activity is measured by DNA content using SYBR green in vitro
[3] = target: Glucose transporter (Leishmania mexicana) (UniProt O61059); test: ST_JUDE_LEISH: Cytotoxicity at 2uM final concentration against transgenic Leishmania Mexicana promastigotes LmGT2 that are glucose transport deficient and complemented with the L. Mexicana glucose transporter 2. Activity is measured by DNA content using SYBR green in vitro

Solute carrier family 2, facilitated glucose transporter member 1 (Homo sapiens), sequence (P11166 whole entry): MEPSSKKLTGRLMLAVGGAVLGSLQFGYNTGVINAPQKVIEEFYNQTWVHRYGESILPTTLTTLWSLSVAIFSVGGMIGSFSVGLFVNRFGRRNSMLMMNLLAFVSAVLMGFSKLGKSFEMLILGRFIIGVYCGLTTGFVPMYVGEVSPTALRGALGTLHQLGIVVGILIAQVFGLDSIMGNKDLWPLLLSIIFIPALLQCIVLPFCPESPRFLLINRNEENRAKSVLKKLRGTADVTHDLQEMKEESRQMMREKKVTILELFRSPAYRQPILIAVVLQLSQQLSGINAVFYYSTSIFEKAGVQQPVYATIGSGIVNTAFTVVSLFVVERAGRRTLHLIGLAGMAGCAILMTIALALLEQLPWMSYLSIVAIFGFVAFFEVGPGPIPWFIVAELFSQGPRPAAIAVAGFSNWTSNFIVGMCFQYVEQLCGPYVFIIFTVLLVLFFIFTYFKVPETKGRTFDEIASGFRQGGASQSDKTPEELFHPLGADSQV

Compound | inhibition [1] [%] | inhibition [2] [%] | inhibition [3] [%]
CN1CCCC(CN2CCN(Cc3ccc(-c4ccc(-c5nc6ccccc6[nH]5)s4)cc3)CC2)C1 (stereo not drawn) | 22.9 | 34.8 | 9.58
Cn1c(NC(=O)CCCCCNC(=O)c2ccc(O)c(-c3ccc(Cl)c(Cl)c3)c2)nc2ccccc21 | 1.81 | 1.73 | 2
CC(C)(C)c1ccc(OCCCON2C(=N)N=C(N)NC2(C)C)c(C(C)(C)C)c1 | 1.15 | 0.14 | 1.14
CCN(CC)CCn1c(=N)n(CC(O)c2ccc(Cl)c(Cl)c2)c2ccccc21 (stereo not drawn) | 7.87 | 5.43 | 12.9
CCCCN(CCCC)CCNC(=O)c1cccc(NC(=O)N2CCc3cc(SC)c(C(F)(F)F)cc32)c1 | 3.07 | 4.24 | 2.86
CN(C)CCCc1cc(NC(=O)Nc2cccc(Cl)c2Cl)ccc1I | 1.65 | 5.95 | 3.83
O=C(Nc1ccc(N2CCN(Cc3ccccc3)CC2)cc1)c1cccs1 | 0.15 | 0.83 | -1.68
Cn1c(N)cc(-c2ccc(Br)cc2)c2c(=O)nc(N)nc1-2 | 6.75 | 4.96 | 5.76
CC(=O)c1cc(N2CCOCC2)ccc1N | 2.03 | 1.08 | 2.38
OC(c1nnc(S)n1-c1ccccc1)C(O)c1nnc(S)n1-c1ccccc1 (stereo not drawn) | 10.1 | 8.57 | 10
COc1ccccc1CCNc1nc(C)cc(N[C@@H](Cc2ccccc2)C(=O)Nc2ccccc2)n1 | 12 | 10.7 | 8.65
CCc1cccc(OCC2CCCN(c3ccc(C(=O)NC4CC4)cn3)C2)c1 (stereo not drawn) | 4.71 | 3.55 | 3.3
CCn1ccc2c(N3CCCC3=O)cc(C(=O)N[C@@H](Cc3ccccc3)[C@H](O)CNC(C)(C)CCCC(C)C)cc21 | 0 | 0.39 | 0.34
COc1ccc(CCN(Cc2cccs2)C(=O)c2cc3sccc3n2C)cc1OC | 0.3 | 0.45 | 0.18
O=C(Nc1ccc(OC2CCN(Cc3ccc(F)cc3)CC2)c(Cl)c1)c1ccsc1 | -1.74 | 2.64 | 1.51
CC(C)(C)c1ccc(NC(=O)Nc2ccc(Cn3ncc(N4CCCNCC4)c(Cl)c3=O)cc2)cc1 | 6.36 | 6.82 | 3.41
O=C(Nc1cccc(-c2ccc(-c3nc4cc(C(F)(F)F)ccc4[nH]3)cc2)c1)c1cccnc1 | 3.27 | 1.71 | -0.02
O=C(Nc1ccc(CN2CCOCC2)cc1)c1ccc(-c2cc(Cl)ccc2Cl)o1 | 11 | 8.63 | 7.99

Compound | inhibition [1] [%] | inhibition [2] [%] | inhibition [3] [%]
CC(=O)Oc1cc(C)ccc1C1CCN(CCCCNC(=O)c2ccc(NC(=O)c3ccc(Cl)cc3)cc2)CC1 | 1.6 | 1.07 | 1.52
CCn1c(-c2nonc2N)nc2c(-c3ccc(CO)o3)ncc(OCCCN)c21 | 6.54 | 3.21 | 5.17
COc1ccc(CC(=O)Nc2ccc(-c3cccc(-c4nc5cccc(C)c5[nH]4)c3)cc2)cc1O | 3.89 | 5.29 | 5.34
CC1CCN(c2nc(C(=O)NCCc3ccc(Cl)c(Cl)c3)c(C(C)C)s2)CC1 | 0.93 | 0.99 | 2.67
CCCOc1cc(Cc2cnc(N)nc2N)cc(OC)c1OC | -1.05 | -1.9 | -0.03
COc1ccc(-c2csc3nc(C)nc(Cl)c23)cc1OC | -0.82 | 0.48 | 0.63
COc1ccc(CCNC(=O)c2cc3c(=O)n4cccc(C)c4nc3n(C)c2=N)cc1 | 13.4 | 10.1 | 15.2
Cc1cccc2nc(-c3cccc(-c4ccc(NC(=O)C(C)CN5CCN(C)CC5)cc4)c3)[nH]c12 (stereo not drawn) | 1.5 | 0.53 | 3.85
CCn1c(Sc2ccc([N+](=O)[O-])c(C#N)c2)nnc1-c1ccc(Cl)cc1 | 9.05 | 7.38 | 12.8
Cc1nc(-c2nc(N3CCC(C(N)=O)CC3)ncc2-c2ccsc2)sc1C | 8.94 | 7.69 | 6.73
Cc1ccccc1C1CCN(c2ccc(C(=O)Nc3ccc(F)cc3)cn2)CC1 | 4.93 | -0.36 | 5.56
CCN1CCC(N(Cc2ccc(-c3ccc(C(F)(F)F)cc3)cc2)C(=O)Cn2c(CCc3cccc(F)c3F)cc(=O)c3ccccc32)CC1 | -0.63 | -0.01 | -2.06
c1cc(-c2ccc(CNCCc3ccncc3)cc2)cc(-c2nc3ccccc3[nH]2)c1 | 1.85 | 0.82 | 3.55
O=C(Nc1cn(-c2ccc(OCc3cccc(F)c3)c(Cl)c2)c2ncncc12)c1ccncc1 | 1.53 | 1.05 | 2.96
CCN(CC)CCN(Cc1ccc(-c2ccc(C(F)(F)F)cc2)cc1)C(=O)Cn1c(CCc2cccc(F)c2F)nc(=O)c2cccnc21 | 0.41 | 2.07 | 1.66
Cc1cccc(Cl)c1S(=O)(=O)N1CCCCC(c2ccc(C(F)(F)F)cc2)=N1 | 4.54 | 4.52 | 3.77
Cc1cccc2nc(-c3cccc(-c4ccc(NC(=O)C5CC(=O)Nc6ccccc65)cc4)c3)[nH]c12 (stereo not drawn) | 2.47 | 3.87 | 0.15
CCC(C)(C)c1ccc2nc(N)nc(N)c2c1C | 74.5 | 76.4 | 61.7
